The entries come from a sample that favours hits as a whole.
ROC1-CUL1 inh – human ROC1-CUL1 E3 ligase inhibition; in vitro K48 di-Ub FRET, acceptor:donor ratio, 45 min; 140,000 tested, 0.6% active; inhibition, % at 10 µM; in the data active = inhibition above about 25%
Target sequence (P62877 whole entry, looked up): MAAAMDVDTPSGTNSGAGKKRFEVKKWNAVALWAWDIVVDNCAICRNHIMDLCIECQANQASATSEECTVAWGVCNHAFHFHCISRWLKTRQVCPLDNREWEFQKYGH
Target sequence (Q13616 whole entry, looked up): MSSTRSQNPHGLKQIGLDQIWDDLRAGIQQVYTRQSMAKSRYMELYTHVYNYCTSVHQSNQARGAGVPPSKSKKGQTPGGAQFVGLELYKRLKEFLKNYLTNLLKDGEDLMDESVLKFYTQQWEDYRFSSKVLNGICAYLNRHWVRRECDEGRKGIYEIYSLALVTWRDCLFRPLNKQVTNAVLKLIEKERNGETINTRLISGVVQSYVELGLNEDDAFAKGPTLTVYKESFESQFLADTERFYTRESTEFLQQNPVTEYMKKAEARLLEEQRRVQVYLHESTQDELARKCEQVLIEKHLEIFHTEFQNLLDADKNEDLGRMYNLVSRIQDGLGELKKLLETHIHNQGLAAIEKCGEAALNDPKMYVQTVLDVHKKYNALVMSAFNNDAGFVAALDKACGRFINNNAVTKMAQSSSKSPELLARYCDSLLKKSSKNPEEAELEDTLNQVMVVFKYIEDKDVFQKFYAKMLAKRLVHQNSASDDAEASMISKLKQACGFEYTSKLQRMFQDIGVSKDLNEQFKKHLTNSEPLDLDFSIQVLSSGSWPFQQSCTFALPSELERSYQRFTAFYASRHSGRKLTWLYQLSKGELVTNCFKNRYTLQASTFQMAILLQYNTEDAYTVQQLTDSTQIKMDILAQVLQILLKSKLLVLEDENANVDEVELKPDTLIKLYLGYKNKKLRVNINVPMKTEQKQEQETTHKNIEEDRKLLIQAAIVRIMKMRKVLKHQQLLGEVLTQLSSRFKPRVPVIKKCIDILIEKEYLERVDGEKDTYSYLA
Hits are given with their value; 0 = inactive.

SMILES	ROC1-CUL1 inh
COc1c(I)cc(I)cc1/C=C1\C(=O)NN(c2ccc(Cl)c(Cl)c2)C1=O	89
CCS(=O)(=O)N1CCC(C(=O)Nc2cccc3ccccc23)CC1	0
Cc1cccc(NC(=O)C2CCN(Cc3ccccc3C)CC2)c1	0
Cc1ccccc1C(=O)N1CCN(c2ccc(NC(=O)CSc3ccc(Cl)cc3)cc2)CC1	29.7
O=C(OC1=CC(=O)c2ccccc2C1=O)c1ccccc1	0
COc1cc(C2C(C(=O)c3cc4ccccc4o3)C(=O)C(=O)N2c2nnc(C)s2)ccc1OCc1ccccc1 (stereo unspecified)	65
COC(=O)c1ccccc1-c1ccc(/C=c2/sc3n(c2=O)C(c2cccs2)C(C(=O)Nc2ccccc2)=C(C)N=3)o1 (stereo unspecified)	0
O=C(NCc1cccc(Cl)c1)C1CCCN(C2CCN(C(=O)C3CC3)CC2)C1 (stereo unspecified)	0
Cc1ccccc1Sc1ccc([N+](=O)[O-])cn1	0
CC(=O)OC1CC[C@](C)(C2CC[C@]3(C)C(C(C)CCCC(C)C)CCC3C2C(=O)O)C(=O)C1 (stereo partly specified)	0
O=C1C(=O)c2c(C(=O)c3ccccc3)coc2C(Cl)=C1Cl	89.5
CC(=O)c1c(C)oc2c1cc(NS(=O)(=O)c1ccc(Br)cc1)c1ccccc12	0
Cc1cc2c(n1Cc1ccccc1)C(=O)c1ccccc1-2	0
CCC(C)Oc1ccc(/C=C2\C(=O)N(c3ccccc3)N=C2C)cc1Br (stereo unspecified)	0
COc1ccc(NC(=O)c2ccc(NN3C(=O)c4ccccc4C3=O)c([N+](=O)[O-])c2)cc1	0
O=S(=O)(Cc1ccccc1F)c1nc2ncccc2[nH]1	0
CC(/C=C1\SC(=S)N(NC(=O)c2cccc(O)c2)C1=O)=C\c1ccccc1	0
COc1cc(Cl)cc(/C=C2/C(=O)NN(c3ccc(F)c(Cl)c3)C2=O)c1O	94
CN(C)C1C(=N)C(=O)Oc2ccccc21 (stereo unspecified)	0
CCOC(=O)c1c(Cl)cc(C)nc1Cl	0
N=CC1Nc2ccccc2C1=O (stereo unspecified)	31.1
COc1ccc(-c2ccc3c(N)c(C(=O)Nc4ccc(C)cc4)sc3n2)cc1	0
CCN=C1CC=C(Br)C=C(C(=O)/C=C/c2cccc(Cl)c2Cl)C1=O	0
CC(=O)N(C)C1=C(N2CCCC2)C(=O)c2ccccc2C1=O	0
COCCN1CCC(CN(CC2CCCO2)C(=O)c2cc(C)nc(C)n2)CC1 (stereo unspecified)	0
SMILES	ROC1-CUL1 inh
CCC(CC)C(=O)N1CCN(S(=O)(=O)c2ccc(F)cc2)CC1	0
CC(=O)N1CCN(S(=O)(=O)c2ccc(F)cc2)CC1	0
CC(=O)c1c(C)oc2ccc(OC(=O)c3ccccc3Br)cc12	0
C=CCN1C(=O)S/C(=C\c2ccc(-c3ccc(Br)cc3)o2)C1=O	0
Cc1ccccc1/C=C1/SC(=Nc2ccccc2)NC1=O	0
Cc1cc(/C=C2\C(=O)NC(=S)N(c3cccc(F)c3)C2=O)c(C)n1-c1cccnc1	77.6
Cc1ccc(C)n1-c1ccc(C(N)=O)cc1	0
COC(=O)C1C(C)=NC(=O)CC1c1ccccc1C(F)(F)F (stereo unspecified)	0
COc1ccc(-c2cccc(-c3ccn(Cc4cccnc4)n3)c2)cn1	0
C#CCOc1cc(Br)c(/C=C2/C(=O)N(c3cccc(C(=O)O)c3)N=C2c2ccccc2)cc1OC	90
CCOC(=O)C1=C(C)N=c2s/c(=C\c3cc(Br)c(O)c(OC)c3)c(=O)n2C1c1ccc2c(c1)OCO2 (stereo unspecified)	52.9
CCOc1ccccc1/C=C1\SC(=Nc2cccc(Cl)c2C)NC1=O	25.9
O=C1NN(c2ccccc2)C(=O)/C1=C/c1ccc2c(c1)OCO2	0
O=C(NNC(=S)Nc1ccc(F)cc1)c1ccc([N+](=O)[O-])cc1	0
C/C(=N/N1CCN(Cc2ccccc2)CC1)c1ccccc1	0
C=CCNC(=O)c1ccc(OC(C)C)c(Br)c1	0
CCOc1cc(C2NN=C(c3ccccc3)S2)ccc1OCc1ccc(Cl)c(Cl)c1 (stereo unspecified)	0
CSC1=NC(=O)CC(=O)N1c1ccccc1	0
c1ccc(C2CCN(C3=NCCS3)CC2)cc1	0
Cc1ccc(C)n1-c1cccc(Cl)c1Cl	0
Cc1ccccc1/C=C/C(=O)C1C=C(Br)C=C(Br)C(=O)C1=O (stereo unspecified)	54
Nc1sccc1C(=O)c1ccccc1	0
O=C(O)CSc1cc(NS(=O)(=O)c2ccc(Br)cc2)c2ccccc2c1O	102.1
CC(NC(=O)c1ccc(Br)cc1Br)c1ccccc1 (stereo unspecified)	0
COc1ccc(CN2Cc3cc(C)ccc3OC(c3ccsc3)C2)cc1O (stereo unspecified)	0
SMILES	ROC1-CUL1 inh
COc1ccc(CC(=O)NCc2nc(-c3ccc(NC(=O)Cc4ccccc4)cc3)oc2C)cc1	0
Cn1nccc1C(=O)N1CCCC(CCc2ccccc2)C1 (stereo unspecified)	0
O=C1C(=O)N(c2nnc(SCc3ccccc3)s2)C(c2cccs2)C1C(=O)c1cc2ccccc2o1 (stereo unspecified)	0
O=C(O)CSc1cc(NS(=O)(=O)c2ccccc2)c2ccccc2c1O	36.8
Cc1ccc(C)n1-c1cc(C(=O)O)ccc1Cl	101.4
O=C1N(Cc2cccc(F)c2F)CCCC1(O)CNCC1CCCCC1 (stereo unspecified)	0
COc1cc(CNCCSC)ccc1OCC(O)CN1CCCCCC1 (stereo unspecified)	0
N#Cc1ccc(-c2ccc(/C=C3\SC(=Nc4ccccc4)N(Cc4ccco4)C3=O)o2)cc1	53
CCOC(=O)Nc1ccc(Br)cc1F	0
Cc1cc(N(CCO)CCO)nc(-c2ccc(Br)cc2)n1	0
Cc1ccc2oc(C(=O)N3CCCC(c4nc5ccccc5o4)C3)c(C)c2c1 (stereo unspecified)	0
Fc1ccc(Nc2nc(Nc3ccc(F)cc3F)nc(N3CCOCC3)n2)cc1	0
C=CCN1C(=O)/C(=C/c2ccc(-c3ccc(C(=O)O)cc3)o2)SC1=S	0
Cc1cccc(/C=N/Nc2ccccc2[N+](=O)[O-])c1	0
COc1ccc(-c2cc3n(n2)C(=O)CC(N)=N3)cc1	0
COc1ccc(NC(=O)N=C2CN(CC(C)C)C(=O)c3ccccc32)c(OC)c1	0
O=C(c1cccc(N2CCCC2=O)c1)N1CCOc2ccc(CN3CCc4ccccc4C3)cc2C1	0
CC(C)(C)c1ccc(OCC(=O)NNC(=O)CCCC(=O)NNC(=O)COc2ccc(C(C)(C)C)cc2)cc1	0
CCOC(=O)c1oc2ccccc2c1CN(C)CCc1ccccc1	0
COC(=O)CN1C(=O)S/C(=C/c2c(C)n(Cc3ccccc3F)c3ccccc23)C1=O	0
CCOC(=O)c1c(NC(=S)NCc2ccccc2)sc2c1CC(C)(C)OC2	0
COc1cc(OC)c([N+](=O)[O-])cc1/C=C1\C(=O)NC(=S)N(C)C1=O	0
CCOc1cc(CNc2ccc(O)cc2)cc(Br)c1OCc1ccc(Cl)cc1	76
N#Cc1c(SCC(=O)c2ccc(F)cc2)nc2c(c1-c1cccnc1)CCC2	0
O=C(NNC(=O)c1cc2cc(Br)ccc2oc1=O)c1ccc(O)cc1O	44
CCOc1ccc(OCC)c(N2C(=O)NC(=O)/C(=C\c3ccc(OCC#N)cc3)C2=O)c1	0
Cc1ccc(-c2nc3ccccc3c(C(=O)Nc3cc(C)cc(C)c3)c2C)cc1	0

Compound activity deposited in PubChem by Pan Lab, Icahn School of Medicine at Mount Sinai.
